Test results as given in PubChem BioAssay AID1159580 (chemical genetic matrix, 2015).
Among all 5,500 compounds or so, about 2,000 (36%) were called active. About 18% were inconclusive and are not listed. Rule as the data show it: active = normalized growth mostly below about 0.91 (no sharp cut-off); inconclusive = no clear call, values can overlap the other calls; inactive = mostly above about 0.92. The list shows a part of the results.

Assay: chemical genetic growth profiling, strain panel (AID 1159580);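 also: tested at 20 µM; growth read once vehicle control cultures reached saturation at 30 °C; 1 = growth at the plate median or of vehicle wells; lower values mean less growth of the strain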
Settings: S. cerevisiae deletion strains, growth OD

Measured: normalized growth

COc1cccc2c1CCC1CC(=O)CCC21C (stereo unspecified)
active: locus YDR502C, strain sam2, active compounds read low 0.912 | locus YGL086W, strain mad1, active compounds read low 0.922 | locus YGR135W, strain pre9, active compounds read low 0.886 | locus YLR418C, strain cdc73, active compounds read low 0.812 | locus YOR184W, strain ser1, active compounds read low 0.848 | locus YPR163C, strain tif3, active compounds read low 0.902
inactive: locus YAL021C, strain ccr4, active compounds read low 0.99 | locus YAL026C, strain drs2, active compounds read low 0.994 | locus YAL030W, strain snc1, active compounds read low 0.991 | locus YBL061C, strain skt5, active compounds read low 1 | locus YBR009C, strain hhf1, active compounds read low 0.996 | locus YBR021W, strain FUR4, active compounds read low 0.92 | locus YBR023C, strain chs3, active compounds read low 0.993 | locus YBR171W, strain sec66, active compounds read low 0.985 | locus YBR229C, strain ROT2, active compounds read low 0.992 | locus YBR231C, strain swc5, active compounds read low 0.996 | locus YBR279W, strain paf1, active compounds read low 0.988 | locus YCL011C, strain gbp2, active compounds read low 1 | locus YCL016C, strain dcc1, active compounds read low 0.995 | locus YCL029C, strain bik1, active compounds read low 0.955 | locus YCL061C, strain MRC1, active compounds read low 0.996 | locus YCL069W, strain vba3, active compounds read low 0.994 | locus YCR088W, strain abp1, active compounds read low 0.993 | locus YDL005C, strain med2, active compounds read low 1 | locus YDL035C, strain GPR1, active compounds read low 0.982 | locus YDL040C, strain nat1, active compounds read low 0.992 | locus YDL074C, strain BRE1, active compounds read low 0.931 | locus YDL101C, strain DUN1, active compounds read low 0.986 | locus YDL134C, strain PPH21, active compounds read low 0.956 | locus YDL185W, strain tfp1, active compounds read low 0.953 | locus YDL192W, strain arf1, active compounds read low 0.936 | locus YDR001C, strain nth1, active compounds read low 0.984 | locus YDR069C, strain doa4, active compounds read low 1.01 | locus YDR101C, strain arx1, active compounds read low 0.983 | locus YDR137W, strain rgp1, active compounds read low 0.998 | locus YDR159W, strain sac3, active compounds read low 1.02 | locus YDR162C, strain NBP2, active compounds read low 0.919 | locus YDR195W, strain ref2 1.07 | locus YDR297W, strain sur2, active compounds read low 1 | locus YDR318W, strain mcm21, active compounds read low 0.937 | locus YDR334W, strain swr1, active compounds read low 1 | locus YDR335W, strain msn5, active compounds read low 1 | locus YDR388W, active compounds read low 0.948 | locus YDR392W, strain spt3, active compounds read low 0.873 | locus YEL003W, strain gim4, active compounds read low 0.981 | locus YEL037C, strain rad23, active compounds read low 0.992 | locus YEL061C, strain CIN8 (second series), active compounds read low 0.995 | locus YEL061C, strain CIN8, active compounds read low 0.987 | locus YER015W, strain faa2, active compounds read low 1 | locus YER016W, strain bim1, active compounds read low 0.994 | locus YER110C, active compounds read low 0.934 | locus YER111C, strain swi4, active compounds read low 0.994 | locus YER155C, strain BEM2 (second series), active compounds read low 0.944 | locus YER155C, strain BEM2, active compounds read low 0.982 | locus YER167W, strain BCK2, active compounds read low 0.993 | locus YFR010W, strain ubp6, active compounds read low 1 | locus YGL078C, strain dbp3, active compounds read low 0.983 | locus YGL167C, strain pmr1, active compounds read low 1 | locus YGL173C, strain kem1, active compounds read low 0.987 | locus YGL227W, strain vid30, active compounds read low 0.998 | locus YGL240W, strain doc1, active compounds read low 0.982 | locus YGL248W, strain PDE1, active compounds read low 0.975 | locus YGL253W, strain hxk2, active compounds read low 1 | locus YGR229C, strain SMI1, active compounds read low 0.991 | locus YGR252W, strain gcn5, active compounds read low 0.777 | locus YHR013C, strain ard1, active compounds read low 0.976 | locus YHR027C, strain rpn1, active compounds read low 1.02 | locus YHR030C, strain SLT2, active compounds read low 0.991 | locus YHR079C, strain IRE1 (second series), active compounds read low 0.955 | locus YHR094C, strain hxt1, active compounds read low 0.948 | locus YHR129C, strain ARP1, active compounds read low 0.977 | locus YHR142W, strain chs7, active compounds read low 0.981 | locus YHR200W, strain rpn10, active compounds read low 0.941 | locus YIL066C, strain RNR3, active compounds read low 0.968 | locus YIL073C, strain SPO22, active compounds read low 0.887 | locus YIL125W, strain kgd1, active compounds read low 0.977 | locus YIR030C, strain dcg1, active compounds read low 0.962 | locus YJL092W, strain hpr5, active compounds read low 0.994 | locus YJL095W, strain BCK1 (second series), active compounds read low 0.99 | locus YJL095W, strain BCK1, active compounds read low 0.91 | locus YJL115W, strain asf1, active compounds read low 1 | locus YJL129C, strain trk1, active compounds read low 0.939 | locus YJL134W, strain LCB3, active compounds read low 0.981 | locus YJL154C, strain vps35, active compounds read low 0.995 | locus YJL164C, strain tpk1, active compounds read low 0.989 | locus YJL166W, strain qcr8, active compounds read low 0.991 | locus YJL168C, strain set2, active compounds read low 0.963 | locus YJL187C, strain SWE1 (second series), active compounds read low 0.963 | locus YJL187C, strain SWE1, active compounds read low 1.01 | locus YKL009W, strain mrt4, active compounds read low 0.97 | locus YKL068W, active compounds read low 0.969 | locus YKL085W, strain MDH1 (second series), active compounds read low 0.966 | locus YKL085W, strain MDH1, active compounds read low 0.966 | locus YKL160W, strain elf1, active compounds read low 0.98 | locus YKL190W, strain CNB1, active compounds read low 0.993 | locus YKR001C, strain vps1, active compounds read low 0.914 | locus YKR026C, strain gcn3, active compounds read low 0.992 | locus YKR091W, strain srl3, active compounds read low 0.988 | locus YLL001W, strain dnm1, active compounds read low 0.994 | locus YLL026W, active compounds read low 0.999 | locus YLL041C, strain sdh2, active compounds read low 0.99 | locus YLR027C, strain aat2, active compounds read low 0.985 | locus YLR039C, strain RIC1, active compounds read low 0.974 | locus YLR058C, strain SHM2, active compounds read low 0.982 | locus YLR102C, strain apc9, active compounds read low 0.961 | locus YLR221C, strain rsa3, active compounds read low 1.01 | locus YLR258W, strain gsy2, active compounds read low 0.983 | locus YLR262C, strain YPT6 (second series), active compounds read low 1 | locus YLR268W, strain sec22, active compounds read low 0.963 | locus YLR320W, strain mms22, active compounds read low 0.977 | locus YLR330W, strain CHS5, active compounds read low 0.98 | locus YLR342W, strain FKS1, active compounds read low 0.994 | locus YLR357W, strain rsc2, active compounds read low 1.01 | locus YLR370C, strain arc18, active compounds read low 0.987 | locus YLR371W, strain rom2, active compounds read low 0.965 | locus YLR384C, strain iki3, active compounds read low 0.999 | locus YML016C, strain PPZ1, active compounds read low 0.978 | locus YML032C, strain rad52, active compounds read low 0.946 | locus YML120C, strain ndi1, active compounds read low 0.987 | locus YML124C, strain tub3, active compounds read low 0.969 | locus YMR058W, strain fet3, active compounds read low 0.995 | locus YMR078C, strain ctf18, active compounds read low 0.95 | locus YMR125W, strain sto1, active compounds read low 0.995 | locus YMR129W, active compounds read low 0.991 | locus YMR205C, strain PFK2, active compounds read low 0.982 | locus YMR223W, strain ubp8, active compounds read low 0.947 | locus YMR231W, strain pep5, active compounds read low 0.99 | locus YMR263W, strain SAP30, active compounds read low 0.965 | locus YMR307W, strain GAS1, active compounds read low 0.849 | locus YNL067W, strain RPL9B, active compounds read low 0.968 | locus YNL071W, strain lat1, active compounds read low 0.985 | locus YNL209W, strain ssb2, active compounds read low 0.992 | locus YNL233W, strain BNI4, active compounds read low 0.937 | locus YNL248C, strain rpa49, active compounds read low 0.998 | locus YNL250W, strain rad50, active compounds read low 0.952 | locus YNL271C, strain bni1, active compounds read low 0.962 | locus YNL298W, strain CLA4, active compounds read low 0.959 | locus YNL307C, strain MCK1, active compounds read low 0.917 | locus YNL322C, strain KRE1 (second series), active compounds read low 0.996 | locus YNL322C, strain KRE1, active compounds read low 0.982 | locus YNR049C, strain mso1, active compounds read low 1.01 | locus YNR052C, strain pop2, active compounds read low 0.969 | locus YOL006C, strain TOP1, active compounds read low 0.788 | locus YOL012C, strain htz1 0.835 | locus YOL147C, strain pex11, active compounds read low 0.949 | locus YOR001W, strain rrp6, active compounds read low 1.01 | locus YOR061W, strain CKA2, active compounds read low 0.991 | locus YOR069W, strain VPS5, active compounds read low 0.977 | locus YOR070C, strain gyp1, active compounds read low 0.985 | locus YOR080W, strain dia2, active compounds read low 1.01 | locus YOR083W, strain WHI5, active compounds read low 0.987 | locus YOR106W, strain vam3, active compounds read low 1 | locus YOR136W, strain idh2, active compounds read low 0.966 | locus YOR144C, strain elg1, active compounds read low 0.958 | locus YOR265W, strain rbl2, active compounds read low 1.01 | locus YOR270C, strain vph1, active compounds read low 0.907 | locus YOR290C, strain snf2, active compounds read low 0.985 | locus YOR316C, strain cot1, active compounds read low 0.947 | locus YPL051W, strain arl3, active compounds read low 0.981 | locus YPL078C, strain atp4, active compounds read low 0.979 | locus YPL106C, strain sse1, active compounds read low 1 | locus YPL240C, strain hsp82, active compounds read low 0.993 | locus YPR119W, strain clb2, active compounds read low 0.958 | locus YPR141C, strain kar3, active compounds read low 0.965 | locus YPR167C, strain met16, active compounds read low 0.952 | strain wtn01, active compounds read low 0.936
